Compound activity as filed in PubChem BioAssay.
HT1080NT lethal: kills 2HG-producing HT-1080-NT fibrosarcoma cells; AID 686970; 1.6% of 360,000 active; Potency, µM (highest dose often 46.1 µM), without a hit: top-dose activity, negative = less viability, usual class: cytotoxic; HT-1080-NT fibrosarcoma viability, CellTiter-Glo ATP luminescence, 48 h;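 further: NT is the 2HG producing partner of a matched IDH1 knockdown line; 0% = DMSO-treated cells and -100% = media-only wells without cells; nearly all actives have a fitted effect of over 55% in size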
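Viability of the 2HG-overproducing fibrosarcoma line after 48 hours of compound exposure at 37 degrees C was determined by luminescence with CellTiter-Glo, and concentration-effect curves were then fitted and categorized.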
KB-3-1 cytotox: KB-3-1 parental cell cytotoxicity. Potency, µM (doses to about 46.1 µM), usual class: cytotoxic. 1.4% of 400,000 active. KB-3-1 viability, CellTiter-Glo ATP luminescence, 72 h. AID 1347075; further: on the % scale 0 is the no-effect control and ±100 the full control effect; nearly all actives have a fitted effect of over 60% in size
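Cytotoxicity in the drug-sensitive parental line KB-3-1 was scored as loss of CellTiter-Glo luminescence following 72 h incubation with compound. Values come from curve fitting of normalized concentration-response data.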
ATXN2 expr inh: ATXN2 expression inhibition | HEK-293 ATXN2-luciferase reporter, luminescence, 24 h | Potency, µM (highest dose often 57 µM), inactives show at the top dose activity change, negative = inhibition, most hits filed as inhibitors | 0.72% of 360,000 active; further: on the % scale 0 is the no-effect control and ±100 the full control effect; nearly all actives have a fitted effect of over 55% in size
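ATXN2-luciferase reporter cells (luciferase flanked by upstream and downstream ATXN2 gene portions) were treated 24 h at 37 °C with compounds at up to 57 uM. SteadyGlo luminescence gave expression; GF-AFC fluorescence gave viability.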
HT1080 IDH1KD tx: kills HT-1080 cells with IDH1 knockdown | HT-1080 IDH1 knockdown viability, ATP luminescence, 48 h | Potency, µM (titrated, usually from 46.1 µM), for the others: at the top dose activity, negative = toxicity, hits mostly cytotoxic | 2% of 360,000 active;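 further: 0% = DMSO wells and -100% = cell-free medium wells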
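Knockdown cells (IDH1KD HT-1080) received compounds 2 h after plating at 750 cells/well and were kept 48 h at 37 °C in 5% FBS RPMI. A CellTiter-Glo luminescence read gave % activity for curve fitting.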
KB-V1 cytotox: KB-V1 MDR subline cytotoxicity. KB-V1 MDR cells viability, CellTiter-Glo, 72 h. 3.4% of 400,000 active. AID 1347076. Potency, µM (series often up to 46.1 µM), most hits filed as cytotoxic; further: on the % scale 0 is the no-effect control and ±100 the full control effect; nearly all actives have a fitted effect of over 60% in size
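Cytotoxicity toward P-gp-expressing KB-V1 cells was determined as loss of CellTiter-Glo luminescence after 72 h at 37 degrees C. Compounds were tested in quantitative HTS format across a concentration range, with curves fitted to normalized data.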
S2 tox: reduces viability in counter-screen for ATXN expression inhibitors; 0.49% of 400,000 active; Potency, µM (doses to about 56.7 µM), hits mostly cytotoxic; AID 651635; S2 cells (HEK-293 line with an ATXN2-luciferase reporter) viability, CellTiter-Fluor protease fluorescence, 24 h; further: nearly all actives have a fitted effect of over 40% in size
* marks the source's active call; other numbers are inactive results; i = inactive; ? = inconclusive; · = no result shown; ! = a repeat was not active. Sampled rows, rich in hits. Any-hit rate of the full collection: about 6.2%. The call rests on the fitted dose curve; in most records, active means well fitted curve in the direction sought with a large enough effect; inconclusive means small, poorly fitted or top-dose-only effect, or another doubt; inactive means no such curve, though single readings can be large; an effect the other way counts as inactive or inconclusive. Potency means the concentration at half of the fitted maximal effect.

SMILES | HT1080NT lethal | KB-3-1 cytotox | ATXN2 expr inh | HT1080 IDH1KD tx | KB-V1 cytotox | S2 tox
O=C(Nc1ccc(OC(F)(F)F)cc1)c1cccn(Cc2ccccc2Cl)c1=O | · | i | 8% | · | i | i
CCCC1CCCCN1 (stereo not drawn) | · | · | 11% | · | · | i
c1ccc2c(c1)[IH]c1ccccc1-2 | 0.46µM* | ? | 7.9µM* | 0.46µM* | ? | ?
CC(C)(C)NC[C@H](O)c1cc(Cl)c(N)c(Cl)c1 | · | · | · | · | · | i
COc1ccc(-c2nnc(Nc3nc4c(OC)cccc4s3)o2)c(OC)c1 | 4µM* | ? | ? | 3.2µM* | ? | ?
CN1CCC(OC(=O)c2ccccc2)CC1 | 6% | i | · | 11% | i | ?
O=C1N[C@@H](Cc2ccccc2)C(=O)N2[C@H]3Nc4ccccc4[C@@]3([C@]34C[C@H]5C(=O)N[C@@H](Cc6ccccc6)C(=O)N5[C@H]3Nc3ccccc34)C[C@@H]12 | -8% | i | ? | -8% | i | 13µM*
CC(=NCc1ccc2c(c1)OCO2)c1c(O)n(C)c(=O)n(C)c1=O | 2.5µM* | 8.2µM* | -14% | -26% | 21µM* | i
CCOc1ccc(CC(=O)Nc2ccc3c(c2)N(C)C(=O)c2ccccc2S3)cc1OCC | · | i | -25% | · | i | ?
CCN(CC)C(C)C(=O)c1ccccc1 (stereo not drawn) | · | · | 7% | · | · | i
CC(C)(N)Cc1ccccc1Cl | · | · | 8% | · | · | i
CC[n+]1c(/C=C/C=C/c2ccc(N(C)C)cc2)sc2ccccc21 | 5.8µM* | 1.5µM* | ? | 7.3µM* | ? | ·
Cc1cc(N(CCCl)CCCl)ccc1C=NNC(=O)c1cccnc1 | 2% | i | 1.8µM* | -9% | i | i
CC(=O)OC(C)(C)/C=C/C(=O)C(C)(O)C1[C@H](O)C[C@@]2(C)C3CC=C4C(CC[C@@H](O)C4(C)C)[C@]3(CO)C(=O)C[C@]12C (stereo partly drawn) | 0.1µM* | ? | ? | 0.033µM* | 3.7µM* | ?
COc1ccc(-n2cnc3cc(C(=O)N4CCC5(CC4)OCCO5)ccc32)cc1 | ? | 15µM* | · | 16µM* | ? | i
COC(=O)C1=C(c2ccc(OCc3ccccc3)cc2)C[C@@H]2CC[C@H]1N2C(=O)NCCc1ccc(F)cc1 | -20% | ? | -38% | ? | 16µM* | ?
CCC(=O)OC1CCC2C3CCC4=CC(=O)CC[C@@]4(C)C3CC[C@]12C (stereo partly drawn) | · | · | -8% | · | · | ·
CCOc1cc(CNC2CCCC2)cc(Cl)c1OCc1ccc(F)cc1 | ? | i | 22µM* | ? | i | 28µM*
COc1ccc(OCC(=O)N2CCN(Cc3cc(=O)n4nc(-c5ccccc5C)sc4n3)CC2)cc1 | · | i | -21% | · | i | i
CCOC(=O)c1c(-n2c(C)cc(/C=C3/C(=O)NC(=O)N(CC)C3=O)c2C)sc2c1CCCC2 | -1% | i | -24% | 6% | ? | i
CN(C)c1ccc(/C=C/c2cc[n+](C)c3ccccc23)cc1 | ? | 2.9µM*! | ? | 7.3µM* | 16µM*! | 6µM*
Cc1ccc(S(=O)(=O)N2CCCCC2)cc1NC(=O)CN1CC=C(c2ccccc2)CC1 | 3% | ? | -11% | 12% | 6.5µM* | i
CC(=O)NC1CCSC1=O (stereo not drawn) | · | · | 7% | · | · | i
